Laboratory results published in PubChem BioAssay (NCATS).
Records with an inconclusive call do not appear. Entries that show only a call come without a potency. Calls of active or inactive are those of the source. Unless noted, calls come from the whole dose curve; as a rule, active = well fitted curve in the direction sought with a large enough effect; inconclusive = small, poorly fitted or top-dose-only effect, or another doubt; inactive = no such curve, though single readings can be large; an effect the other way counts as inactive or inconclusive.

Assays:
[1] = qHTS of Trypanosoma Brucei Inhibitors: LOPAC Validation (AID 624147)
Method in brief: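 Readout: single end-point luminescence (Kinase-Glo Plus, 10 min). Reaction conditions were TbPYK/substrate plus 130 uM ADP, 45 min at RT, pH 7.2 TEA buffer. No-enzyme wells served as controls, and data were normalized before concentration-response fitting.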

[2] = target: Glucagon-like peptide 1 receptor (Homo sapiens) (UniProt P43220); assay: qHTS of GLP-1 Receptor Agonists: LOPAC Validation (AID 624148);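 note: luminescence from a luciferase reporter switched on by cAMP; higher luminescence signal means agonism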
Method in brief: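 Agonism scored as increased luciferase luminescence driven by cAMP in HEK293 clones carrying GLP-1R. Cells settled 12 hours, received compound for 4-6 hr at 37 deg C, 5% CO2, and were read after 12 min detection reagent at RT.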

[3] = HTS Assay for Allosteric Antagonists of the Human D2 Dopamine Receptor: Hit Validation in HTRF (AID 624455);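 note: stable D1 dopamine receptor cell line scored for blocking the D1 response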
Method in brief: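 Inhibition of the D1-mediated response is measured by HTRF in cells that stably express the D1 dopamine receptor. Compounds reaching this step are hits from calcium-flux antagonism testing at EC80 dopamine in inducible Hek293 Trex D2 cells.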

[4] = Cytotoxicity counterscreen for NFkB agonists and antagonists (AID 624476);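 note: cells exposed to compound for 48 hours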; note: potency is the fitted concentration of half-maximal effect
[5] = qHTS Assay for Identification of Small Molecule Antagonists for NFkB Signaling Pathway. (AID 624479; calls by dose curve;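 note: pathway stimulated with TNF alpha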; note: potency is the fitted concentration of half-maximal effect)
[6] = Cell Proliferation Assay against the TMD8 Cell Line (AID 651645); settings: TMD8 DLBCL cell line proliferation/viability; at 46.1 µM (top of the series) unless noted;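 note: cells exposed to compound for 48 h before reading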
Method in brief: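 500 TMD8 cells/well, RPMI + Glutamax, no phenol red, 5% FBS; cpd added immediately; 48 h, 37C, 5% CO2; CellTiter-Glo, luminescence. Controls: DMSO = 100%, bortezomib 9.2 uM final = 0%.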

[7] = Cell Proliferation Assay against the HBL1 Cell Line (AID 651646); settings: HBL1 DLBCL cells; at 46.1 µM (top of the series) unless noted;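 note: cells exposed to compound for 48 h before reading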
Method in brief: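 CellTiter-Glo luminescence after 48 h compound exposure at 37C gives percent activity, with DMSO as 100% and 9.2 uM bortezomib final as 0%. Cells: 500 log-phase HBL1 per well, RPMI plus 5% FBS.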

[8] = Cell Proliferation Assay against the TMD8 Cell Line (Caspase readout at 16 hrs) (AID 651712)
Method in brief: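 Caspase-Glo luminescence measured apoptosis after a 16 h, 37 C compound exposure of TMD8 cells (500 cells/well, 5% FBS RPMI). DMSO set 0% and bortezomib at 9.2 uM final set 100% activity.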

[9] = qHTS assay for small molecule activators of the p53 signaling pathway (AID 651743; active = well fitted activation curve with a large enough effect in the signal ratio, not every such curve was filed as active; the % refers to the signal ratio; note: potency is the fitted concentration of half-maximal effect); settings: HCT-116 p53RE-bla, beta-lactamase FRET ratio, 16 h; activation: stronger effect = higher value
Method in brief: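 After 16 hours compound treatment at 37 C, HCT-116 cells stably expressing p53RE-driven beta-lactamase were loaded with LiveBLAzer B/G FRET substrate for 2 hours at room temperature. Fluorescence intensity served as the p53 activation read-out.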

[10] = qHTS assay for small molecule activators of the nuclear factor-kappa B (NF-kB) signaling pathway (AID 651749; active = well fitted activation curve with a large enough effect in the signal ratio; the % refers to the signal ratio); settings: NF-kB-bla ME-180 cells, beta-lactamase FRET ratio, 16 h; stronger effect = higher value
Method in brief: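 Activation measured after 16 hr compound treatment at 37C, 5% CO2, of 2,000 ME-180 cells/well stably expressing an NF-kB response element–driven beta-lactamase reporter, via FRET-disruption fluorescence.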

[11] = target: Tumor necrosis factor (Homo sapiens) (UniProt P01375); assay: qHTS assay to identify small molecules that stimulate Tumor Necrosis Factor-alpha (TNF-alpha) secretion (AID 651757; active = well fitted curve in the direction sought with a large enough effect in the signal ratio; the % refers to the signal ratio)
Method in brief: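 Human monocytic THP-1 cells are plated, treated with compound and held at 37 C for 17 hrs. Labeled anti-TNF-alpha antibody mixture is then added; after 3 hr at room temperature, TR-FRET signal reports secreted TNF-alpha.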

[12] = qHTS assay for environmental chemicals that activate the Aryl hydrocarbon Receptor (AhR) signaling pathway (AID 651777); settings: 1A2-DRE human hepatoma cells, luciferase, 24 h; activation: stronger effect = higher value; note: nearly all actives have a fitted effect of over 15% in size
Method in brief: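 Reporter gene assay: hepatoma cells with DRE/CYP1A2-luciferase, 24 hr compound incubation at 37 C, 5% CO2, luminescence after One-Glo (30 min, RT).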

[13] = target: Peroxisome proliferator-activated receptor alpha (Homo sapiens) (UniProt Q07869); assay: qHTS assay for small molecule agonists of the peroxisome proliferator-activated receptor alpha (PPARalpha) signaling pathway (AID 651778); settings: PathHunter PPARalpha complementation, chemiluminescence, 6 h; stronger effect = higher value
Method in brief: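 Chemiluminescence from complemented enzyme reported PPARalpha activation in cells after 6 hr of compound treatment at 37 C. The detection reagent was incubated for 60 min at room temperature, and compounds were scored as agonists.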

[14] = Cell Proliferation Assay against the TMD8 Cell Line (Caspase readout at 8 hrs) (AID 651713)
Method in brief: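 Caspase 3/7 activation in ABC DLBCL TMD8 cells is measured by luminescence after an 8 h compound exposure at 37C. Relative light units are scaled between DMSO (0%) and 9.2 uM final bortezomib (100%).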

[15] = qHTS assay for small molecule agonists of the antioxidant response element (ARE) signaling pathway (AID 651741; active = well fitted activation curve with a large enough effect in the signal ratio; the % refers to the signal ratio)
Method in brief: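 Beta-lactamase reporter under ARE control in HepG2 cells, 2,000 per well, was induced by 16 h compound treatment at 37 C. Read-out was fluorescence from LiveBLAzer B/G FRET substrate after 2 h at room temperature.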

[16] = qHTS assay for small molecule disruptors of the mitochondrial membrane potential - 1 hr assay (AID 651754; calls by dose curve; note: nearly all actives have a fitted effect of over 35% in size)
Method in brief: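 Loss of mitochondrial potential shifts the cationic dye from red mitochondrial aggregates to green cytoplasmic monomers. Cells (HepG2) are treated with compound for 1 hr before a 30 min dye incubation at 37C.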

[17] = qHTS assay for small molecule disruptors of the mitochondrial membrane potential - 5 hr assay (AID 651755; calls by dose curve; note: nearly all actives have a fitted effect of over 40% in size)
Method in brief: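 Membrane-potential dye readout: red aggregate (540 ex/590 em) versus green monomer (490 ex/535 em) fluorescence after 30 min dye loading, following 5 hr compound exposure at 37C of overnight-plated HepG2 cells.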

[18] = qHTS of Nrf2 Activators: LOPAC Validation (AID 624149)
Method in brief: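 Cells (AREc32_Fluc) are plated at 1000 per well in OPTI-MEM containing 5% FBS and left overnight. Compounds are pinned in and incubated 24 hr at 37 deg C, and firefly luciferase is detected with Steady-Glo.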

Sequence of Peroxisome proliferator-activated receptor alpha (Homo sapiens) (Q07869 whole entry, looked up): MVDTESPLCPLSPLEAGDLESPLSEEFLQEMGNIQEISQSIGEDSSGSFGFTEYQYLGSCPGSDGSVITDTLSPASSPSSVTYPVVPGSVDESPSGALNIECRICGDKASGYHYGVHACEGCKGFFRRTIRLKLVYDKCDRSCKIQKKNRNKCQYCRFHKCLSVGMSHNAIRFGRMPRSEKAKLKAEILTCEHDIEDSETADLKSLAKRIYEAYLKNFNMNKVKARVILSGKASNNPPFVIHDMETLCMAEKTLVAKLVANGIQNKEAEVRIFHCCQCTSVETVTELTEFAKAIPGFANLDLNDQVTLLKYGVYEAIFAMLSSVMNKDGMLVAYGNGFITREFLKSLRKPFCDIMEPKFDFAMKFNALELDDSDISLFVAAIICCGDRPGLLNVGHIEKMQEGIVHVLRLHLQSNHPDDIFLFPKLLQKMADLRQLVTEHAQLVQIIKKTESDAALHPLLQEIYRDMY
Sequence of Tumor necrosis factor (Homo sapiens) (P01375 whole entry, looked up): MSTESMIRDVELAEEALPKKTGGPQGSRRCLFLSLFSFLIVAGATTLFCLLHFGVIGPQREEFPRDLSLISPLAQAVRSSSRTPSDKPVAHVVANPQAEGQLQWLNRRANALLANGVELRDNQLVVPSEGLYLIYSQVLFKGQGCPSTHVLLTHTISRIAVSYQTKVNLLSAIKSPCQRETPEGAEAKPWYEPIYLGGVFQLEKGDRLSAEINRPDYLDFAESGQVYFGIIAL
Sequence of Glucagon-like peptide 1 receptor (Homo sapiens) (P43220 whole entry, looked up): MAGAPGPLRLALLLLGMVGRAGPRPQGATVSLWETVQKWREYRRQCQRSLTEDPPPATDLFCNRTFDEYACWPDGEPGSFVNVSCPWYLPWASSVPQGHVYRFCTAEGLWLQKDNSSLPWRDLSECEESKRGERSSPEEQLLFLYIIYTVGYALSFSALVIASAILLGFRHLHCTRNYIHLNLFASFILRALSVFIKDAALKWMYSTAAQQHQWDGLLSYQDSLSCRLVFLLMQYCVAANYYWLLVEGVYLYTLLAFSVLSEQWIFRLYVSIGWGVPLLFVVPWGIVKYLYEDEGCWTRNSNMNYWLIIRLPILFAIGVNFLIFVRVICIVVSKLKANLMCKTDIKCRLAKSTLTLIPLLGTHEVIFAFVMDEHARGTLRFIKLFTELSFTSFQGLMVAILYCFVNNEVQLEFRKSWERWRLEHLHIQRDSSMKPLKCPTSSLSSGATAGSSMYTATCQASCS

For `Cc1cccc(C#Cc2ccccc2)n1`, which Potency [1] is on record?
The Potency was “inactive”.

What about the outcome [2] of the same molecule?
The outcome was “inactive”.

What about the outcome [3] of the same molecule?
The outcome was “inactive”.

What about the Potency [4] of the same molecule?
The Potency was “inactive”.

What about the Potency [5] of the same molecule?
The Potency was “inactive”.

And the viability (% of control) [6]?
Its viability (% of control) is 116%.

What about the viability, percent of control [7] of the same molecule?
Its viability, percent of control is 102%.

What about the Potency [8] of the same molecule?
The Potency was “inactive”.

Which activation [9] does the source give for `CCCCC(CC)COC(=O)C(C#N)=C(c1ccccc1)c1ccccc1` (configuration not stated) here?
Its activation is -3.23% (inactive).

What about the activation [10] of the same molecule?
Its activation is 0.0169% (inactive).

What about the Potency [11] of the same molecule?
Its Potency is “inactive”.

What about the activation [12] of the same molecule?
The activation was 0.749% (inactive).

What about the max response [13] of the same molecule?
The max response was -1.78% (inactive).

For `CCOC(=O)C1=C(O)C(=O)N(Cc2ccccc2)C1`, which Potency [4] is on record?
The Potency was “inactive”.

And the Potency [5]?
Its Potency is “inactive”.

And the viability (% of control) [6]?
Its viability (% of control) is 104%.

What about the viability, percent of control [7] of the same molecule?
The viability, percent of control was 107%.

And the Potency [8]?
Its Potency is “inactive”.

And the Potency [14]?
The Potency was “inactive”.

Which results are given for `Nc1cccc2c1CN(C1CCC(=O)NC1=O)C2=O` (configuration not stated)?
Potency [4]: inactive; Potency [5]: inactive; viability (% of control) [6]: 102% [at 92.2 µM]; viability, percent of control [7]: 121% [at 92.2 µM]; Potency [8]: inactive; Potency [14]: inactive

With `Cc1nc(Nc2ncc(C(=O)Nc3c(C)cccc3Cl)s2)cc(N2CCN(CCO)CC2)n1` as the molecule, how does the Potency [5] read?
The Potency was 16.8 µM (active).

And the viability (% of control) [6]?
Its viability (% of control) is 8.11%.

And the viability, percent of control [7]?
Its viability, percent of control is 27.1%.

And the Potency [14]?
Its Potency is “inactive”.

With `Nc1ccc(S(N)(=O)=O)cc1` as the molecule, how does the Potency [15] read?
The Potency was “inactive”.

And the activation [9]?
Its activation is -2.72% (inactive).

And the Potency [16]?
Its Potency is “inactive”.

And the Potency [17]?
Its Potency is “inactive”.

What about the Potency [11] of the same molecule?
Its Potency is “inactive”.

And the activation [12]?
Its activation is -0.82% (inactive).

What about the max response [13] of the same molecule?
The max response was 3.64% (inactive).

Which outcome [2] does the source give for `Oc1ccc2ccccc2c1SSc1c(O)ccc2ccccc12` here?
The outcome was “inactive”.

And the outcome [18]?
The outcome was “inactive”.

And the outcome [3]?
The outcome was “inactive”.

What does the source list for `Nc1nc(Cl)nc2c1ncn2[C@H]1C[C@H](O)[C@@H](CO)O1`?
Potency [4]: 27 µM (active); Potency [5]: inactive; viability (% of control) [6]: -0.421% [at 92.2 µM]; Potency [8]: inactive; Potency [9]: 501 nM (active); activation [10]: 0.321% (inactive); activation [12]: 1.52% (inactive); max response [13]: -0.979% (inactive)
